# From PubChem BioAssay
# Assay: reversal of MRP1-mediated doxorubicin resistance, pilot screen, H69AR cells, doxorubicin co-treatment (AID 601)
# Details: H69AR cells, CellTiter-Glo, 72 h; compound alone cytotoxicity; at 10 µM
row,Structure (SMILES),viability [%]
1,CCOc1ccccc1CNC(=O)CCN1C(=O)COc2ccccc21,92.9
2,CCOc1ccccc1CN1C(=O)c2ccccc2C1C(=O)NCC1CCCO1 (stereo not given),101
3,O=C(CCCc1cccs1)Nc1nc2c(s1)CCCC2,84.5
4,COc1ccc(-c2noc(CCCC(=O)O)n2)cc1,95
5,CCCN(Cc1cc2cc(C)ccc2[nH]c1=O)C(=O)c1cccc(OC)c1,81.2
6,COC(=O)c1cnc2c(C(F)(F)F)cccc2c1OC,98.4
7,COc1ccccc1Nc1ccc(C(=O)NC2CCCCC2)cn1,93.2
8,COc1cccc(C(=O)Nc2ncc3c(n2)CC(C)CC3=O)c1 (stereo not given),109
9,Cc1ccc(-n2c(Cn3cnc4ccccc43)nnc2SCC(=O)O)cc1,97.7
10,COCCNc1oc(-c2ccc(C)cc2)nc1C#N,85.9
11,c1cn(C23CC4CC(CC(C4)C2)C3)cn1,92.3
12,CCN(Cc1cc2ccccc2[nH]c1=O)S(=O)(=O)c1ccccc1,87.1
13,CCCCn1nc(C(=O)N2CCc3ccccc32)c2ccccc2c1=O,93.9
14,Cc1ccc(NCc2nnc(SCC(=O)N3CCCCC3)n2CC2CCCO2)c(C)c1 (stereo not given),88.7
15,COC(=O)c1[nH]c2ccc(F)cc2c1NS(=O)(=O)c1ccc(OC)cc1OC,84.4
16,O=c1cc(COn2nnc3ccc(C(F)(F)F)cc32)nc2sccn12,85.7
17,CS(=O)(=O)N1CCCC(C(=O)NCCCN2CCc3ccccc3C2)C1 (stereo not given),95.1
18,CCNc1nc(N2CCOCC2)nc(N(c2ccccc2)c2ccccc2)n1,84.2
19,NC(=O)CSc1nnc(-c2cc3ccccc3o2)n1Cc1ccccc1,90.3
20,CS(=O)(=O)Nc1ccc(C(=O)NCc2ccco2)cc1,103
